From PubChem
Gal4-VP16 FLuc: counter-screen for ROR gamma inhibitors: Gal4-VP16 reporter; Potency, µM (highest dose often 53.6 µM), hits mostly inhibitors; Drosophila S2 Gal4-VP16 UAS-luciferase, luminescence, 20 h; 3.5% of 310,000 active;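 further: Gal4-VP16 expression switched on by copper sulfate through the metallothionein promoter; nearly all actives have a fitted effect of over 50% in size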
RORgamma inh: ROR gamma (mouse) transcription inhibition; Potency, µM (doses to about 53.6 µM), usual class: inhibitors; Drosophila S2 Gal4-RORgamma UAS-luciferase reporter, 20 h; 5.4% of 310,000 active; further: nearly all actives have a fitted effect of over 60% in size
Target sequence (P51450 whole entry, looked up, the tested form may be a part): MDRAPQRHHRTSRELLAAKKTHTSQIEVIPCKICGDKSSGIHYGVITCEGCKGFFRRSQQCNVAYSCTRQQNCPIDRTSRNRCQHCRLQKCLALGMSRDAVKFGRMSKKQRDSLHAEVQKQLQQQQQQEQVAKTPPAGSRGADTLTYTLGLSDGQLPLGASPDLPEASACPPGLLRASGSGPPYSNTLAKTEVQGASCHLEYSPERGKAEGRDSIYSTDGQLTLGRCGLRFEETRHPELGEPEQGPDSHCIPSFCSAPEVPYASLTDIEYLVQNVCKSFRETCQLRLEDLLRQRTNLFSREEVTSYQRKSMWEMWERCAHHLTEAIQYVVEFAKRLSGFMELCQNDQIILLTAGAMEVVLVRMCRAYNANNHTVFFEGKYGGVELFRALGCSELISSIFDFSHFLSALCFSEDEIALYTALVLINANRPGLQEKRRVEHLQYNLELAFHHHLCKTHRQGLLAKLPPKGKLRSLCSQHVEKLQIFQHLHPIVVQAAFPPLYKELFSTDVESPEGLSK
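Using a luciferase readout, inhibitors were identified by reduced reporter activity in Drosophila cells coexpressing a copper-inducible Gal4–ROR gamma fusion and UAS-driven Photinus luciferase, incubated 20 hr after 700 uM copper sulfate.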
Tau FP inhib: inhibitors of human tau fibril formation. P10636. K18 P301L tau heparin fibrillization, Alexa594 FP, 6 h. Potency, µM (titrated, usually from 57.7 µM), usual class: inhibitors. 0.39% of 280,000 active; further: nearly all actives have a fitted effect of over 55% in size
Target sequence (P10636 561-689 P618L limits assumed): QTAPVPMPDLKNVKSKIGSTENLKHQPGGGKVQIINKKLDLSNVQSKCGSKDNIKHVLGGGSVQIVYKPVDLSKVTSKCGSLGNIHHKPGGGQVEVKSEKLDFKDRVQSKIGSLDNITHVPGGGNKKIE
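Compound effects on tau fibrillization are measured by Alexa 594 fluorescence polarization (ex 555, em 632 nm). K18 P301L tau is used at 15 uM with 0.24 uM labeled tracer, and 20 uM heparin induces aggregation over 6 hr at 37 C.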
Tau fibril ThT: tau fibrillization inhibition (ThT binding). recombinant tau K18 P301L, heparin-induced fibrillization, ThT fluorescence. Potency, µM (titrated, usually from 57.4 µM), most hits filed as inhibitors. 2.1% of 270,000 active; further: nearly all actives have a fitted effect of over 55% in size
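Heparin-induced (20 uM) aggregation of recombinant human K18 P301L tau, 15 uM unlabeled with 0.24 uM labeled, pH 7 acetate buffer, 6 hr at 37 C with compound. Fibrils quantified by 30 uM ThT fluorescence after 1 hr ambient incubation.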
Tau fluor cs: counter-screen for tau fibril formation inhibitors; Potency, µM (doses to about 57.7 µM); tau K18 P301L (four-repeat tau fragment) Alexa594 fluorescence, heparin fibrillization; 0.93% of 280,000 active; further: nearly all actives have a fitted effect of over 55% in size
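Human K18 P301L tau (15 uM unlabeled plus 0.24 uM Alexa 594-labeled, final) in 100 mM sodium acetate pH 7 was mixed with compound and 20 uM heparin and incubated 6 hr at 37 C.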
Hits are given with their value; n = inactive; u = inconclusive; x = no result given; ! = a repeat was not active; [ ] = another dose, or the depositor's remark. Only some compounds are listed: those with a hit (about 7.3% of all), similar ones and a draw of the others. The call rests on the fitted dose curve; in most records, active means well fitted curve in the direction sought with a large enough effect; inconclusive means small, poorly fitted or top-dose-only effect, or another doubt; inactive means no such curve, though single readings can be large; an effect the other way counts as inactive or inconclusive.

SMILES	Gal4-VP16 FLuc	RORgamma inh	Tau FP inhib	Tau fibril ThT	Tau fluor cs
COc1cccc(CNC(=O)c2c(C)nn(-c3cccc(C)c3)c2-n2cccc2)c1	x	x	n	u	n
NCCCCCCCCCCNS(=O)(=O)c1cccc2c(Cl)cccc12	31.6µM	u	n	u	n
Cc1cccc(C)c1OCC(=O)NCC1(N(C)C)CCCCC1	x	x	n	n	n
CNC(=S)Nc1ccc([N+](=O)[O-])c(C)c1	u	10µM	n	n	n
CC1=C(C#N)c2nc(N)c(C#N)c(C)c2/C1=C\c1ccc(OCC(=O)O)c(Cl)c1	n	n	u	16µM	u
CCc1nn(CC(=O)N2CCC(C)CC2)c(=O)c2cc3occc3n12	x	x	n	n	n
COc1ccc(/C=C/C(=O)NC(=S)Nc2ccccc2)cc1OC	u	10µM	x	x	x
CCC(C(=O)NNC(=O)c1cnccn1)c1ccccc1 (configuration not stated)	16µM	11µM	n	n	n
O=C(CCn1cnc(-c2ccccc2)c1-c1ccccc1)N/N=C/c1ccc(O)cc1	n	n	u	n	u
Cn1c(O)c(N=NC(=S)Nc2ccccc2F)c2cc(S(=O)(=O)N3CCOCC3)ccc21	2µM	0.32µM	u	u	u
O=C(N/N=C/c1c[nH]c2ccc(Br)cc12)c1ccn(Cc2ccc(Cl)cc2)n1	n	u	n	u	11.2µM[quencher]
Cc1sc2nc(CN(Cc3cccs3)C(=O)C3CC3)[nH]c(=O)c2c1C	n	11µM	n	n	n
CC1CCCN(S(=O)(=O)c2ccc(C(=O)Nc3nnc(C4=COCCO4)o3)cc2)C1 (configuration not stated)	1.12µM	0.794µM	x	x	x
O=C(C1CC1)N1N=C(C2CCCCC2)CC1(O)C(F)(F)F (configuration not stated)	n	n	n	n	n
CCOC(=O)C1(CC2CCCCO2)CCN(Cc2nccn2-c2cccc(C)c2)CC1 (configuration not stated)	13µM	4.5µM	n	n	n
O=C(/C=C/c1ccccc1Cl)Nc1ccncc1	n	n	n	n	n
Cc1nnc(SCC(=O)Nc2ncc(Cl)cc2Cl)n1Cc1ccccc1	u	4µM	n	n	n
Oc1cc(Br)ccc1C=Nc1ccc(N2CCCCC2)cc1	n	u	n	14µM	u
CC[C@H](C)[C@H](NC(=O)[C@H](Cc1ccc(O)cc1)NC(=O)[C@@H]1CCCN1C(=O)[C@H](CCCN=C(N)N)NC(=O)[C@H](CCCN=C(N)N)NC(=O)[C@@H]1CCCN1C(=O)[C@H](CCCCN)NC(=O)[C@H](CC(N)=O)NC(=O)[C@H](CCC(N)=O)NC(=O)[C@H](Cc1ccc(O)cc1)NC(=O)[C@H](CC(C)C)NC(=O)[C@@H]1CCC(=O)N1)C(=O)N[C@@H](CC(C)C)C(=O)O	n	n	x	x	x
CCN(Cc1ccccc1)Cc1c(C)[nH]c2c(C)c(C)ccc2c1=O	n	n	n	n	n
CC(=O)Nc1ccc(N/C=C2/CCCC2=O)cc1	n	n	n	u	n
O=C(N/N=C/c1cccs1)c1ccc(NC(=O)c2ccccc2Cl)cc1	u	10µM	n	u	n
CN(C)S(=O)(=O)c1cc(NC(=O)CSc2nn(-c3ccc(Cl)cc3)c(=S)s2)ccc1Cl	n	u	25µM	u	u
Cc1ccc(Cn2ccn(Cc3ccc(C)cc3)c(=O)c2=O)cc1	x	x	n	u	n
CCCc1nc2ccccc2c(=O)n1/N=C/c1ccccc1O	10µM	2.51µM	n	n	n
SMILES	Gal4-VP16 FLuc	RORgamma inh	Tau FP inhib	Tau fibril ThT	Tau fluor cs
COCc1cc(C)nc2sc(C(=O)Nc3ccccc3O)c(N)c12	x	x	n	u	u
O=C(Nc1ccc(NC(=O)c2ccco2)nc1)c1ccco1	n[10 µM]	7.94µM	n	n	n
Cc1cccc(C)c1NC(=O)c1cc(S(=O)(=O)N2CCc3ccccc3C2)ccc1F	x	x	n	n	n
Cc1nn(-c2cc(C)c3ccccc3n2)c2c1CCC2	u	2.2µM	n	n	n
Cc1csc(NC(=O)c2cc(-c3ccco3)nc3ccccc23)n1	u	u	n	n	n
CCCc1nc2ccccc2c(=O)n1N	n	n	n	n	n
Cc1ccc(S(=O)(=O)NCCC(=O)Nc2ccc(Cl)c(Cl)c2)cc1C	11µM	u	14µM	n	u
COc1cccc(CNCc2cccn2-c2nnc(N3CCN(c4ccccc4)CC3)s2)c1	x	x	n	u	n
CO[C@H]1COC(=O)[C@H](C)NC(=O)[C@@H](C)COC(=O)C/C=C\[C@@H]1C	n[10 µM]	n[10 µM]	n[11.6 µM]	n[11.5 µM]	n[11.6 µM]
CC1=NN(C(N)=S)C(=O)C1N=Nc1cccc2ccccc12 (configuration not stated)	2.8µM	0.63µM	n	4µM	u
Cc1ccc2c(c1)N(C(=O)CCC(=O)NC1CCCCCC1)CCO2	n	n	x	x	x
Cc1cccc(N/N=C/c2ccccc2O)c1	n	n	u	u	16µM[quencher]
CCOC(=O)N1CCN(C(=O)CCCn2c(=S)[nH]c3ccc(Br)cc3c2=O)CC1	u	13µM	u	u	n
CCCSc1cc(NCCOC(=O)CCC)c([N+](=O)[O-])c2nonc12	u	u	n	u	u
Cc1ccc(-c2cc(C(=O)N/N=C/c3ccc(Cl)cc3)n[nH]2)o1	n	n	x	x	x
CCn1cc(C(=O)NC(=S)Nc2cccc(O)c2)cn1	n	n	n	n	n
COc1cc(F)ccc1CN1CCC(C(=O)Nc2ccc(Oc3ccccc3)nc2)CC1	n	n	x	x	x
CCOc1ccc(CCNC(=O)CCc2c(C)nc3c4c(C)cc(C)nc4nn3c2C)cc1	x	x	u	u	n
CC1(C)CC(=O)C2=C(C1)NC(=S)C(C#N)C21CCCCC1 (configuration not stated)	n	10µM	u	x	u
COc1ccc(C(=O)Oc2cc(/C=N/NC(N)=S)ccc2OC)cc1	22.4µM	11.2µM	n	n	u
CC(=O)Oc1cc2oc(=O)c3c(c2cc1Cl)CCC3	n	n	17.8µM	14.1µM	u
O=C(Nc1ccon1)c1ccc(N2CCCCC2)c([N+](=O)[O-])c1	n	n	n	u	n
O=c1c2ccccc2sn1-c1cc(S(=O)(=O)N2CCOCC2)ccc1N1CCCC1	n	n	32µM	25µM	n
NC(=O)c1ccccc1NC(=O)c1ccoc1	n	n	x	x	x
Cc1cccc(OCCCC(=O)Nc2nc3ccccc3[nH]2)c1	n	14.1µM	n	n	n
Cc1cccc(NC(c2cccc(Cl)c2)c2ccc3cccnc3c2O)n1 (configuration not stated)	x	x	n	u	u
Cc1ccc(S(=O)(=O)NNc2ccccc2)c(C)c1	n	n	u	22µM	n
CN1CCN(c2ccc(S(=O)(=O)N3CCCCC3)cc2NC(=O)c2ccc3ccccc3c2)CC1	8.9µM	11µM	n	n	n
